# Data published in the supplement of paper PMC8728848.
# Many of the other results were omitted from the sample, so the strongest signals are more common in it than they were.
# B1: PEB3 (Campylobacter jejuni), Q0PBL7 (protein)
# chain: MKKIITLFGACALAFSMANADVNLYGPGGPHTALKDIANKYSEKTGVKVNVNFGPQATWFEKAKKDADILFGASDQSALAIASDFGKDFNVSKIKPLYFREAIILTQKGNPLKIKGLKDLANKKVRIVVPEGAGKSNTSGTGVWEDMIGRTQDIKTIQNFRNNIVAFVPNSGSARKLFAQDQADAWITWIDWSKSNPDIGTAVAIEKDLVVYRTFNVIAKEGASKETQDFIAYLSSKEAKEIFKKYGWRE
# B2: MIC1 (Toxoplasma gondii), O00834 (protein)
# chain: MGQALFLTVLLPVLFGVGPEAYGEASHSHSPASGRYIQQMLDQRCQEIAAELCQSGLRKMCVPSSRIVARNAVGITHQNTLQWRCFDTASLLESNQENNGVNCVDDCGHTIPCPGGVHRQNSNHATRHEILSKLVEEGVQRFCSPYQASANKYCNDKFPGTIARRSKGFGNNVEVAWRCYEKASLLYSVYAECASNCGTTWYCPGGRRGTSTELDKRHYTEEEGIRQAIGSVDSPCSEVEVCLPKDENPPLCLDESGQISRTGGGPPSQPPEMQQPADRSDERGGGKEQSPGGEAQPDHPTKGGNIDLPEKSTSPEKTPKTEIHGDSTKATLEEGQQLTLTFISTKLDVAVGSCHSLVANFLDGFLKFQTGSNSAFDVVEVEEPAGPAVLTIGLGHKGRLAVVLDYTRLNAALGSAAYVVEDSGCSSSEEVSFQGVGSGATLVVTTLGESPTAVSA
# Key:
# Experiment in all cases: glycan array binding signal (z-score within array); higher = stronger binding
# Conditions in all cases: glycan notation: IUPAC condensed, linker removed
# [1] = target: Fuc(a1-2)Gal(b1-3)GalNAc(b1-4)[Neu5Ac(a2-3)]Gal(b1-4)Glc
# How it was run: (§1)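 The binding signal is a Z-score computed within each array and averaged over linkers. Arrays of the same protein sequence at different concentrations or buffers were also averaged together. Data originate from 3228 arrays in the Consortium for Functional Glycomics database, kept only where the protein sequence was available.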
# [2] = target: Fuc(a1-2)Gal(b1-3)[Fuc(a1-4)]GlcNAc
# How it was run: as §1
# [3] = target: Fuc(a1-2)Gal(b1-4)[Fuc(a1-3)]GlcNAc(b1-2)Man(a1-3)[Fuc(a1-2)Gal(b1-4)[Fuc(a1-3)]GlcNAc(b1-2)Man(a1-6)]Man(b1-4)GlcNAc(b1-4)GlcNAc
# How it was run: as §1
# [4] = target: Fuc(a1-2)[Gal(a1-3)]Gal(b1-4)Glc
# How it was run: as §1
# [5] = target: Fuc(a1-2)[Gal(a1-3)]Gal(b1-4)GlcNAc
# How it was run: as §1
# [6] = target: Fuc(a1-3)[Gal(b1-4)]GlcNAc(b1-4)Gal(b1-4)[Fuc(a1-3)]GlcNAc(b1-4)Gal(b1-4)[Fuc(a1-3)]GlcNAc
# How it was run: as §1
# [7] = target: Fuc(a1-3)[Gal3S(b1-4)]GlcNAc6S
# How it was run: as §1
# Fuc(a1-4)GlcNAc = target: Fuc(a1-4)GlcNAc
# How it was run: as §1
# Gal(a1-3)Gal = target: Gal(a1-3)Gal
# How it was run: as §1
# [8] = target: Gal(a1-3)Gal(b1-3)[Fuc(a1-4)]GlcNAc(b1-2)Man(a1-3)[Gal(a1-3)Gal(b1-3)[Fuc(a1-4)]GlcNAc(b1-2)Man(a1-6)]Man(b1-4)GlcNAc(b1-4)GlcNAc
# How it was run: as §1
# [9] = target: Gal(a1-3)Gal(b1-4)GlcNAc(b1-3)GalNAc
# How it was run: as §1
# [10] = target: Gal(b1-3)GlcNAc(b1-3)Gal(b1-4)GlcNAc(b1-6)[Gal(b1-3)GlcNAc(b1-3)]Gal(b1-4)Glc
# How it was run: as §1
# [11] = target: Gal(b1-3)[Fuc(a1-4)]GlcNAc(b1-3)Gal(b1-4)[Fuc(a1-3)]GlcNAc
# How it was run: as §1
# [12] = target: Gal(b1-3)[Neu5Ac(a2-6)]GalNAc
# How it was run: as §1
# [13] = target: Gal(b1-4)GlcNAc(b1-3)[Gal(b1-4)GlcNAc(b1-6)]Gal(b1-4)GlcNAc
# How it was run: as §1
# [14] = target: Gal(b1-4)GlcNAc(b1-6)[Gal(b1-3)]GalNAc
# How it was run: as §1
# [15] = target: GalNAc(b1-4)GlcNAc(b1-2)Man(a1-3)[GalNAc(b1-4)GlcNAc(b1-2)Man(a1-6)]Man(b1-4)GlcNAc(b1-4)GlcNAc
# How it was run: as §1
# [16] = target: GlcNAc(a1-4)Gal(b1-4)GlcNAc(b1-3)Gal(b1-4)[Fuc(a1-3)]GlcNAc(b1-3)Gal(b1-4)[Fuc(a1-3)]GlcNAc
# How it was run: as §1
# [17] = target: GlcNAc(b1-2)Gal(b1-3)GalNAc
# How it was run: as §1
# [18] = target: GlcNAc(b1-3)Gal(b1-3)GalNAc
# How it was run: as §1
# GlcNAc(b1-3)GalNAc = target: GlcNAc(b1-3)GalNAc
# How it was run: as §1
# [19] = target: Man(a1-2)Man(a1-3)[Man(a1-6)]Man(a1-6)[Man(a1-2)Man(a1-3)]Man(b1-4)GlcNAc(b1-4)GlcNAc
# How it was run: as §1
# [20] = target: Man(a1-3)[Man(a1-6)]Man(a1-6)[Man(a1-3)]Man
# How it was run: as §1
# [21] = target: Neu5Ac(a2-3)Gal(b1-3)GlcNAc(b1-3)Gal(b1-4)GlcNAc
# How it was run: as §1
# [22] = target: Neu5Ac(a2-3)Gal(b1-4)GlcNAc(b1-3)Gal(b1-4)GlcNAc(b1-3)Gal(b1-4)GlcNAc
# How it was run: as §1
# [23] = target: Neu5Ac(a2-3)Gal(b1-4)GlcNAc(b1-3)Gal(b1-4)[Fuc(a1-3)]GlcNAc
# How it was run: as §1
# [24] = target: Neu5Ac(a2-3)Gal(b1-4)[Fuc(a1-3)]GlcNAc(b1-3)GalNAc
# How it was run: as §1
# [25] = target: Neu5Ac(a2-6)Gal(b1-4)GlcNAc(b1-2)Man(a1-3)[Neu5Ac(a2-6)Gal(b1-4)GlcNAc(b1-2)Man(a1-6)]Man(b1-4)GlcNAc(b1-4)GlcNAc
# How it was run: as §1
# [26] = target: Neu5Ac(a2-6)Gal(b1-4)GlcNAc(b1-2)Man(a1-6)[GlcNAc(b1-2)Man(a1-3)]Man(b1-4)GlcNAc(b1-4)GlcNAc
# How it was run: as §1
# [27] = target: Neu5Ac(a2-6)Gal(b1-4)GlcNAc(b1-3)GalNAc
# How it was run: as §1
# [28] = target: Neu5Ac(a2-6)GlcNAc(b1-4)GlcNAc
# How it was run: as §1
# [29] = target: Neu5Ac(a2-8)Neu5Ac(a2-8)Neu5Ac(a2-8)Neu5Ac(a2-3)[GalNAc(b1-4)]Gal(b1-4)Glc
# How it was run: as §1
# [30] = target: Neu5Gc(a2-3)Gal(b1-4)GlcNAc
# How it was run: as §1
# [31] = target: Fuc(a1-2)Gal(b1-4)[Fuc(a1-3)]GlcNAc
# How it was run: as §1
# [32] = target: Fuc(a1-2)Gal(b1-4)[Fuc(a1-3)]GlcNAc(b1-3)Gal(b1-4)[Fuc(a1-3)]GlcNAc
# How it was run: as §1
# [33] = target: Fuc(a1-3)[Gal3S(b1-4)]GlcNAc
# How it was run: as §1
# Gal(a1-3)Gal(b1-3)GlcNAc = target: Gal(a1-3)Gal(b1-3)GlcNAc
# How it was run: as §1
# [34] = target: Gal(a1-3)Gal(b1-4)[Fuc(a1-3)]GlcNAc
# How it was run: as §1
# Gal(a1-3)GalNAc = target: Gal(a1-3)GalNAc
# How it was run: as §1
# Gal3S(b1-4)Glc = target: Gal3S(b1-4)Glc
# How it was run: as §1
# Gal3S6S(b1-4)GlcNAc = target: Gal3S6S(b1-4)GlcNAc
# How it was run: as §1
# Gal4S6S(b1-4)GlcNAc = target: Gal4S6S(b1-4)GlcNAc
# How it was run: as §1
# GlcNAc3Prop(b1-4)GlcNAc = target: GlcNAc3Prop(b1-4)GlcNAc
# How it was run: as §1
# Kdn(a2-3)Gal(b1-4)GlcNAc = target: Kdn(a2-3)Gal(b1-4)GlcNAc
# How it was run: as §1
# [35] = target: Man(a1-2)Man(a1-3)[Man(a1-2)Man(a1-6)]Man(a1-6)[Man(a1-2)Man(a1-2)Man(a1-3)]Man
# How it was run: as §1
# Neu5Ac(a2-3)Gal = target: Neu5Ac(a2-3)Gal
# How it was run: as §1
# [36] = target: Neu5Ac(a2-3)Gal(b1-3)GalNAc(b1-4)[Neu5Ac(a2-3)]Gal(b1-4)Glc
# How it was run: as §1
# [37] = target: Neu5Ac(a2-3)Gal(b1-3)GlcNAc6S
# How it was run: as §1
# [38] = target: Neu5Ac(a2-3)Gal(b1-3)[Neu5Ac(a2-3)Gal(b1-4)]GlcNAc
# How it was run: as §1
# [39] = target: Neu5Ac(a2-3)Gal(b1-4)GlcNAc(b1-2)Man(a1-3)[GlcNAc(b1-2)Man(b1-4)GlcNAc(b1-2)Man(a1-6)]Man(b1-4)GlcNAc(b1-4)GlcNAc
# How it was run: as §1
# [40] = target: Neu5Ac(a2-3)Gal(b1-4)GlcNAc6S
# How it was run: as §1
# [41] = target: Neu5Ac(a2-3)Gal6S(b1-4)[Fuc(a1-3)]GlcNAc
# How it was run: as §1
# [42] = target: Neu5Ac(a2-3)[GalNAc(b1-4)]Gal(b1-4)GlcNAc
# How it was run: as §1
# [43] = target: Neu5Ac(a2-3)[Neu5Ac(a2-6)]GalNAc
# How it was run: as §1
# [44] = target: Neu5Ac(a2-6)Gal(b1-4)GlcNAc(b1-3)Gal(b1-4)[Fuc(a1-3)]GlcNAc(b1-3)Gal(b1-4)[Fuc(a1-3)]GlcNAc
# How it was run: as §1
# [45] = target: Neu5Ac(a2-6)GalNAc(b1-4)GlcNAc
# How it was run: as §1
# [46] = target: Neu5Ac9Ac(a2-6)Gal(b1-4)GlcNAc
# How it was run: as §1
binder,measurement,setting,value
B1,glycan array binding signal (z-score),[1],0.671
same,glycan array binding signal (z-score),[2],7.5
same,glycan array binding signal (z-score),[3],4.64
same,glycan array binding signal (z-score),[4],-1.35
same,glycan array binding signal (z-score),[5],0.283
same,glycan array binding signal (z-score),[6],0.144
same,glycan array binding signal (z-score),[7],0.696
same,glycan array binding signal (z-score),Fuc(a1-4)GlcNAc,-0.82
same,glycan array binding signal (z-score),Gal(a1-3)Gal,-0.384
same,glycan array binding signal (z-score),[8],4.25
same,glycan array binding signal (z-score),[9],0.06
same,glycan array binding signal (z-score),[10],-0.921
same,glycan array binding signal (z-score),[11],-0.524
same,glycan array binding signal (z-score),[12],-1.27
same,glycan array binding signal (z-score),[13],-0.199
same,glycan array binding signal (z-score),[14],0.227
same,glycan array binding signal (z-score),[15],4.25
same,glycan array binding signal (z-score),[16],3.7
same,glycan array binding signal (z-score),[17],-0.834
same,glycan array binding signal (z-score),[18],2.96
same,glycan array binding signal (z-score),GlcNAc(b1-3)GalNAc,-0.715
same,glycan array binding signal (z-score),[19],-0.005
same,glycan array binding signal (z-score),[20],-1.11
same,glycan array binding signal (z-score),[21],-0.117
same,glycan array binding signal (z-score),[22],-1.17
same,glycan array binding signal (z-score),[23],0.473
same,glycan array binding signal (z-score),[24],4.53
same,glycan array binding signal (z-score),[25],0.39
same,glycan array binding signal (z-score),[26],-0.237
same,glycan array binding signal (z-score),[27],-0.21
same,glycan array binding signal (z-score),[28],-0.895
same,glycan array binding signal (z-score),[29],-0.3
same,glycan array binding signal (z-score),[30],-0.701
B2,glycan array binding signal (z-score),[1],-0.232
same,glycan array binding signal (z-score),[31],-0.213
same,glycan array binding signal (z-score),[32],-0.138
same,glycan array binding signal (z-score),[33],-0.041
same,glycan array binding signal (z-score),[7],-0.233
same,glycan array binding signal (z-score),Gal(a1-3)Gal(b1-3)GlcNAc,-0.059
same,glycan array binding signal (z-score),[34],-0.014
same,glycan array binding signal (z-score),Gal(a1-3)GalNAc,-0.139
same,glycan array binding signal (z-score),Gal3S(b1-4)Glc,-0.149
same,glycan array binding signal (z-score),Gal3S6S(b1-4)GlcNAc,-0.228
same,glycan array binding signal (z-score),Gal4S6S(b1-4)GlcNAc,-0.218
same,glycan array binding signal (z-score),GlcNAc3Prop(b1-4)GlcNAc,-0.196
same,glycan array binding signal (z-score),Kdn(a2-3)Gal(b1-4)GlcNAc,-0.256
same,glycan array binding signal (z-score),[35],-0.307
same,glycan array binding signal (z-score),Neu5Ac(a2-3)Gal,-0.068
same,glycan array binding signal (z-score),[36],-0.19
same,glycan array binding signal (z-score),[37],0.131
same,glycan array binding signal (z-score),[38],4.31
same,glycan array binding signal (z-score),[39],3.01
same,glycan array binding signal (z-score),[40],6.25
same,glycan array binding signal (z-score),[41],-0.178
same,glycan array binding signal (z-score),[42],5.43
same,glycan array binding signal (z-score),[43],-0.313
same,glycan array binding signal (z-score),[44],-0.268
same,glycan array binding signal (z-score),[45],-0.152
same,glycan array binding signal (z-score),[46],-0.294
same,glycan array binding signal (z-score),[30],9.71
